{
  "source": "PubChem BioAssay AID687001",
  "about": "(Broad Institute, 2013)",
  "note": "Entries with a potency or affinity are not part of this list. Unmarked numbers belong to inactive results.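 Rule for the calls: active = signal-lowering compounds whose fitted half-maximal concentration is at or below twice the top tested dose in every run; inconclusive = runs disagree, flat 30 to 70% inhibition, or poor curve fit; inactive = the rest.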",
  "data": [
    {"molecular_target": "Protein S100-A4 (Homo sapiens) (UniProt P26447)", "sequence (P26447 whole entry, looked up)": "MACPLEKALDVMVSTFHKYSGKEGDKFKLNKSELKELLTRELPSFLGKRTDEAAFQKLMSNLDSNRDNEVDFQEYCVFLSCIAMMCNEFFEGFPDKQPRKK", "assay": "human S100A4 peptide interaction inhibition curves – biochemical, fluorescence polarization, cherry-picked hits, dose response (AID 687001);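 note: 0% = DMSO neutral control wells and -100% = TFP positive control wells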", "conditions": "FP, S100A4/TAMRA-myosin IIA peptide binding; series mostly up to 11 µM; activity change, negative = inhibition: at the top concentration", "units": {"activity change, negative = inhibition": "%"}, "values": [
      {"smiles": "O=C(C1CCCC1)N1CCCCN2[C@H](CO)[C@@H](c3ccc(C#CC4(O)CCCC4)cc3)[C@H]2C1", "activity change, negative = inhibition": 2.41},
      {"smiles": "O=C(CSc1n[nH]c(-c2ccc(Br)cc2)n1)NC1CCCC1", "activity change, negative = inhibition": 7.31},
      {"smiles": "C[C@@H]1CN([C@H](C)CO)C(=O)c2cccc(NS(C)(=O)=O)c2O[C@@H]1CN(C)CC1CC1", "activity change, negative = inhibition": -2.8},
      {"smiles": "COc1ccccc1N1CC(C(=O)Nc2ccc(C)c(S(=O)(=O)N3CCOCC3)c2)CC1=O", "note": "(centres undefined)", "activity change, negative = inhibition": 8.29},
      {"smiles": "Cc1cc(Nc2cccc(F)c2)cc(=O)n1-c1cccc(F)c1", "activity change, negative = inhibition": 8.17},
      {"smiles": "C/C=C/c1ccc(C2[C@H]3CNC[C@@H]2N3S(=O)(=O)c2ccccc2C)cc1", "note": "(some centres undefined)", "activity change, negative = inhibition": 29.6},
      {"smiles": "COc1ccccc1CNC(=O)COC(=O)CSc1ccc(Cl)cc1", "activity change, negative = inhibition": -3.44},
      {"smiles": "CCC(c1nc2ccccc2[nH]1)n1c(-c2cccnc2)nc2ccccc21", "note": "(centres undefined)", "activity change, negative = inhibition": -4.62},
      {"smiles": "Cc1ccc(NC(=O)CSc2ccc(-c3cccnc3)nn2)cc1", "activity change, negative = inhibition": 2.04},
      {"smiles": "O=C(/C=C/c1cc(Br)ccc1F)OCC(=O)N1CCOCC1", "activity change, negative = inhibition": -5.43},
      {"smiles": "CCc1ccc(CNC(=O)C2CCN(S(=O)(=O)N3CCC(C)CC3)CC2)cc1", "activity change, negative = inhibition": 2.94},
      {"smiles": "CC1(C)CC2CC(C)(CN2/C=N/c2sc3c(c2C#N)CC(C)(C)NC3(C)C)C1", "note": "(centres undefined)", "activity change, negative = inhibition": -0.327},
      {"smiles": "CC(OC(=O)C1=COCCO1)C(=O)Nc1ncc(Cl)cc1Cl", "note": "(centres undefined)", "activity change, negative = inhibition": 0.629},
      {"smiles": "O=S(=O)(NC(=NCc1ccccc1)c1ccccc1)c1ccccc1", "activity change, negative = inhibition": -3.1},
      {"smiles": "Cn1c(=O)[nH]c(=O)c2c1nc(SCC(=O)O)n2CCOc1ccccc1", "activity change, negative = inhibition": 3.41},
      {"smiles": "COc1cc(Cl)ccc1OCc1cc(C(=O)N2CCCCCCC2)no1", "activity change, negative = inhibition": 0.083},
      {"smiles": "C[C@@H]1CN([C@@H](C)CO)C(=O)c2cccc(N(C)C)c2O[C@@H]1CN(C)C(=O)Nc1cccc2ccccc12", "activity change, negative = inhibition": 0.748},
      {"smiles": "Cn1c(CC(=O)NNC(=O)c2ccc(F)cc2F)nc2ccccc21", "activity change, negative = inhibition": -2.58},
      {"smiles": "COc1cc(/C=C/C(=O)OCC(=O)N2c3ccccc3NC(=O)C2(C)C)cc(OC)c1OC", "activity change, negative = inhibition": 6.96},
      {"smiles": "CC(C)C[C@H]1CN(CCCC[C@@H]2CNC(=O)C(=O)N2Cc2ccccc2)C(=O)C(=O)N1Cc1ccccc1", "activity change, negative = inhibition": -0.618},
      {"smiles": "COc1ccc(NC(=O)CN(C)C(=O)c2ccc(N3CCCC3)c([N+](=O)[O-])c2)cc1", "activity change, negative = inhibition": 0.18},
      {"smiles": "C[C@@H]1ON(C)[C@H]2C[C@H]3c4[nH]c5ccccc5c4CCN3C(=O)[C@@H]12", "activity change, negative = inhibition": 8.57},
      {"smiles": "C[C@@H]1CN([C@@H](C)CO)C(=O)c2cc(NC(=O)CCC(F)(F)F)ccc2O[C@@H]1CN(C)C(=O)Nc1ccc(F)cc1", "activity change, negative = inhibition": 0.783},
      {"smiles": "CO[C@@H]1CN(C)C(=O)c2cc(NC(C)=O)ccc2OC[C@H](C)N(Cc2cncnc2)C[C@H]1C", "activity change, negative = inhibition": -1.37},
      {"smiles": "CCCCn1c(SCC(=O)NC2CCS(=O)(=O)C2)nc2ccccc2c1=O", "note": "(centres undefined)", "activity change, negative = inhibition": 15.2},
      {"smiles": "O=S(=O)(Nc1ccc(N2CCCCC2)cc1)c1ccc(F)cc1", "activity change, negative = inhibition": 8.2},
      {"smiles": "CCCCSc1nnc(-c2ccccc2N)c(=O)[nH]1", "activity change, negative = inhibition": 3.48},
      {"smiles": "CCNC(=O)[C@H]1[C@H](CO)[C@H]2Cn3c(ccc(-c4ccc(F)cc4)c3=O)[C@@H]1N2C", "activity change, negative = inhibition": 0.752},
      {"smiles": "CCCNC(=O)N1[C@H](CO)[C@@H]2c3ccccc3N(C(=O)c3ccc(F)cc3)C[C@@H]21", "activity change, negative = inhibition": 1.39},
      {"smiles": "Cc1ccc(S(=O)(=O)NCC[C@@H]2CC[C@@H](NC(=O)C3CCOCC3)[C@H](CO)O2)cc1", "activity change, negative = inhibition": -1.78},
      {"smiles": "CC(C)n1nnnc1C1c2ccccc2C(=O)N1Cc1cccc(F)c1", "note": "(centres undefined)", "activity change, negative = inhibition": 1.19},
      {"smiles": "CN(C)Cc1cn(CC[C@H]2CC[C@H](NC(=O)Cc3cccnc3)[C@H](CO)O2)nn1", "activity change, negative = inhibition": -0.327},
      {"smiles": "CC(OC(=O)CSCC(=O)Nc1ccc(Cl)cc1)C(=O)N(C)Cc1ccccc1", "note": "(centres undefined)", "activity change, negative = inhibition": -2.64},
      {"smiles": "COc1cccc(CNC(=O)C2CCCN(S(=O)(=O)c3ccc4c(c3)C(C)(C)C(=O)N4C)C2)c1", "note": "(centres undefined)", "activity change, negative = inhibition": -4.47},
      {"smiles": "Cc1noc(C)c1NC(=O)N(C)C[C@H]1OCCCC[C@H](C)Oc2ccc(NS(=O)(=O)c3ccc(F)cc3)cc2C(=O)N([C@H](C)CO)C[C@@H]1C", "activity change, negative = inhibition": 4.96},
      {"smiles": "COCCCNc1nc2ccccc2nc1NS(=O)(=O)c1cc(Cl)ccc1Cl", "activity change, negative = inhibition": -1.43},
      {"smiles": "Cc1ccc(S(=O)(=O)NCCC(=O)NCc2ccccn2)cc1", "activity change, negative = inhibition": 2.35},
      {"smiles": "Cc1ccc(S(=O)(=O)N[C@H]2C=C[C@@H](CC(=O)NC3CCCCC3)O[C@@H]2CO)cc1", "activity change, negative = inhibition": 2.43},
      {"smiles": "O=C(CSc1ccsc1[N+](=O)[O-])NCc1ccccc1", "activity change, negative = inhibition": 19.1}
    ]}
  ]
}
